TEAD-YAP block: TEAD-YAP interaction inhibition. HEK-TIYL cells, TEAD-Gal4/YAP UAS-luciferase luminescence. inhibition, % at 9.12 µM. 640,000 tested, 1.4% active. AID 1259422; in the data active means inhibition above about 32%;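 further: 0% = median of test compound wells and 100% = reference inhibitor wells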
MITF inh: inhibitors of human MITF; AID 1259374; inhibition, % at 2.6 µM; 650,000 tested, 0.91% active; O75030; AlphaScreen MITF homodimerization, bead proximity signal; in the data active means inhibition above about 50%;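 further: 0% = vehicle wells with protein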
Target sequence (O75030 whole entry, looked up): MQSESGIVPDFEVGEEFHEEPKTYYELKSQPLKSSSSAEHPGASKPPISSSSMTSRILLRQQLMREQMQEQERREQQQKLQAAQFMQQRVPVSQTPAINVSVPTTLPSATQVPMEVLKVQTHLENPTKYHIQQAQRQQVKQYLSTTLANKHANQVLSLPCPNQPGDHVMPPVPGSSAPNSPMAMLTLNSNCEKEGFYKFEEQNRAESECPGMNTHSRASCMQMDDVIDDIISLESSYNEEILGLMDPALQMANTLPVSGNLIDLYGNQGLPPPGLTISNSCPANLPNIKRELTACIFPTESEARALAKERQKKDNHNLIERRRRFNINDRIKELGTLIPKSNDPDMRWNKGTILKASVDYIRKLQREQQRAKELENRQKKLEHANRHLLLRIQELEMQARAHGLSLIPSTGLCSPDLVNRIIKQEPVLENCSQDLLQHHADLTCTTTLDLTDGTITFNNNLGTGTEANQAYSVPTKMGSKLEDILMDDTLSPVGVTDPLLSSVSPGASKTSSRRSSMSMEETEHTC
FBW7 activator: human FBW7 E3 ligase activation, primary screen; 650,000 tested, 0.13% active; Q969H0; AlphaScreen FBW7–phospho-cyclin E peptide binding, activator screen; normalized activity (activation), % at 26.1 µM; in the data active means normalized activity above about 1.9%;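 further: purified mutant Fbw7 with reduced substrate affinity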
GPR151 activ: activates the human receptor GPR151. Q8TDV0. PathHunter beta-arrestin GPR151 cells, luminescence. activation, % at 11.2 µM. 650,000 tested, 1% active. AID 1508602; in the data active means activation above about 4.9%;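 further: 0% = median of compound wells and 100% = cells with positive control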
MITF inh conf: confirmation of human MITF inhibitors. shares compounds with MITF inh. AlphaScreen MITF homodimerization, biotin/His-MITF beads. inhibition, % at 2.6 µM. 4,700 tested, 16% active. AID 1259372;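 active means inhibition above a cutoff derived from the DMSO control wells, cut at about 28% in these data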;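 further: 0% = MITF dimer wells with DMSO only; inhibitors lower the bead chemiluminescence by keeping MITF from dimerizing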
AS interf DR: optically interferes with AlphaScreen signal in dose response. shares compounds with MITF inh. AlphaScreen optical interference counterscreen, cell-free. IC50, µM. 480 tested, 6% active. AID 1259373; call rule not given here
AS interf ctr: counter-screen: compounds optically interfering with AlphaScreen; LysRS AlphaScreen counterscreen, signal interference, triplicate; AID 1259376; inhibition, % at 2.6 µM; shares compounds with MITF inh; 4,700 tested, 7.6% active;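 active means inhibition above a cutoff derived from the DMSO control wells, cut at about 30% in these data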
The depositor's hits bear a star; · = not tested or not shown; ! = a repeat was not active. In the library only some 3.5% were active in any assay of this set; here they are far more common.

SMILES	TEAD-YAP block	MITF inh	FBW7 activator	GPR151 activ	MITF inh conf	AS interf ctr	others
CCOc1ccc(CN2CCN(Cc3cccc([N+](=O)[O-])c3)CC2)cc1	13.4	59.7*	-0.4	0.8	13.9	20.5
CC1=NOC(=O)/C1=C\c1ccc(OCc2ccc(Cl)cc2)cc1	10.3	12.8	0.2	-0.2	·	·
NC(=O)c1c(NC(=O)CCSc2ccccc2)sc2c1CCCC2	-57.3	5.7	0.0	-1.4	·	·
OC(CN1CCN(Cc2ccccc2)CC1)CN1c2ccccc2Sc2ccccc21 (stereo unspecified)	5.0	56.4*	-0.6	2.9	5.6	-0.3
CC(C)C[C@@H]1NC(=O)[C@H]2CN(C(=O)NC3CCCCC3)CCN2C1=O	10.5	79.7*	-0.2	-1.1	75.0*	-13.1	AS interf DR=>6.48
COc1cccc(CNC(=O)CSc2nc(=O)n(CC3CCCO3)c3c2CCC3)c1 (stereo unspecified)	5.0	0.3	-0.2	1.4	·	·
Cc1ccc(SCCCCN2CCNCC2)cc1	-28.5	61.0*	0.4	1.2	26.7	-2.7
COc1ccc(-n2nc(C(=O)Nc3cc(Cl)ccc3OC)c3ccccc3c2=O)c(OC)c1	-6.2	-1.9	-0.1	-1.7	·	·
Cc1[nH]c(=O)[nH]c1C(=O)CCCCC(=O)OCC(=O)Oc1ccc2ccccc2c1	-6.0	112.0*	-0.9	1.0	111.4*	98.3*
Cc1cncc2cccc(NC3CCN(C(=O)C(N)c4ccc(Br)cc4)CC3)c12 (stereo unspecified)	31.7	23.1	-0.6	-1.6	·	·
CCS(=O)(=O)N1CCN(Cc2ccccc2OC)CC1	3.0	57.8*	0.2	-1.2	7.0	10.6
CC(=O)NC(=S)NNC(=O)c1ccccc1O	30.1	76.2*	-1.6	-0.2	38.7*	100.3*
N#Cc1ccccc1NC(=O)CSc1ccc([N+](=O)[O-])cn1	11.2	22.9	0.0	-1.3	·	·
c1ccc2c(c1)ncn2CC1CCN(Cc2cn3ccccc3n2)CC1	11.8	89.2*	-0.5	3.0	28.6*	17.2	AS interf DR=>6.48
O=C1N(CC2CC2)CCN1c1ccc(C(F)(F)F)cn1	-50.7	54.9*	0.5	0.6	6.0	14.0
O=C(COc1ccc(Cl)cc1)Nc1ccc(Br)cn1	-14.6	9.4	0.2	1.4	·	·
c1ccc(-c2noc(-c3ccncc3)n2)nc1	1.1	10.8	0.5	-8.9	·	·
Cc1ccc(-c2nc(NC(=O)c3cccs3)sc2-c2ccccc2)cc1	7.2	-3.6	0.1	0.5	·	·
O=C(c1ccc(F)cc1)N1CCN(Cc2ccc(F)cc2)CC1	4.9	52.0*	0.1	-1.9	-4.5	1.0
CN(C)CC(C)(C)CNCC(O)COCc1ccccc1F (stereo unspecified)	-3.5	78.5*	-0.2	-0.2	0.4	-5.3
O=S(=O)(/C=C/c1ccccc1)N1CCN(CC(O)COc2ccccc2F)CC1 (stereo unspecified)	2.5	59.9*	0.1	-0.9	2.3	8.0
Brc1ccc(CN2CCN(c3ccccn3)CC2)o1	5.3	52.1*	0.7	-0.7	6.3	2.5
CN(C)CCNc1ncnc2sccc12	-3.1	86.0*	-0.2	0.4	0.4	6.9
Cc1nc(NCc2cnn(C)c2C)sc1-c1ccn(C2CCCC2)n1	-1.3	6.6	0.0	-0.9	·	·
COc1cc(OC)c(OC)cc1CN1CCN(Cc2cc(OC)c3c(c2)OCO3)CC1	4.0	58.9*	-0.1	-0.7	-7.5	-6.1
SMILES	TEAD-YAP block	MITF inh	FBW7 activator	GPR151 activ	MITF inh conf	AS interf ctr	others
Fc1ccc(CN2CCN(Cc3ccccn3)CC2)cc1	-52.1	70.2*	0.2	2.6	9.1	15.6
O=C(NCCCc1ccccc1)c1cc2c(s1)CS(=O)(=O)C2	-13.4	-3.2	-0.1	1.9	·	·
COc1ccc(C2C3(C#N)C(N)=NC(OC)(OC)C23C#N)cc1 (stereo unspecified)	0.4	73.8*	-0.2	2.1	-0.4	7.8
O=C1OC(c2ccc(Cl)cc2Cl)=N/C1=C\c1ccc([N+](=O)[O-])o1	-1.2	55.6*	-0.3	-0.5	50.7*	1.6	AS interf DR=>6.05
Nc1cc(Nc2ccccc2CO)c(C(F)(F)F)cn1	4.9	-6.0	-0.1	-0.2	·	·
CC(C)c1ccc(NC(=O)CNCC(c2ccccc2)N(C)C)cc1 (stereo unspecified)	2.0	64.9*	-0.2	-0.5	-0.1	-0.5
NC(=O)c1cccc(-c2cccs2)c1	-12.4	66.2*	0.3	-0.2	57.0*	10.6	AS interf DR=>6.74
CN(CCc1ccccn1)Cc1cccc(F)c1	-6.5	73.2*	-0.1	0.2	7.3	19.2
O=C1CCCN1CCCNCC(=O)N1c2ccccc2Sc2ccccc21	3.4	75.9*	-0.1	-0.6	-16.4	-0.8
Cc1cccc(NC(=O)CSc2nc3n[nH]c(C)c3c(=N)n2-c2cccc(Cl)c2C)c1	11.7	11.1	0.5	-0.4	·	·
CCc1ccc(OCC(=O)Nc2cc(C)ccn2)cc1	4.9	51.5*	-0.2	0.6	-12.7	-7.8
CC(C)[C@@H]1NC(=O)[C@H]2CN(C(=O)NCc3ccccc3)CCN2C1=O	11.2	80.5*	0.2	-0.9	70.1*	-7.5	AS interf DR=>6.48
C=CCNCC(O)COc1cc(Cl)ccc1Cl (stereo unspecified)	4.4	53.3*	-0.2	0.8	-11.2	-3.2
COc1ccc(CN2CCN(CCOc3ccccc3)CC2)c(OC)c1OC	0.3	71.5*	0.0	-0.8	1.9	9.5
CC(C)NC(=O)Cn1nc2c3ccccc3nc(C(C)C)n2c1=O	19.9	-6.5	-0.1	1.2	·	·
CCOc1ccc(CN(CCc2ccc3c(c2)OCO3)Cc2cc(OC)c(OC)cc2OC)cc1	-2.5	45.1	-0.2	-0.1	·	·
COc1cccc(CN2CCN(Cc3cccc4ccccc34)CC2)c1	1.7	76.6*	0.1	1.7	-14.6	0.4
COc1ccc(N=Cc2c(O)n(-c3ccc(OC)cc3)c(=O)c3ccccc23)cc1	12.9	7.5	-0.1	0.1	·	·
O=C(CNCCc1ccc2c(c1)OCCO2)N1CCc2ccccc21	6.7	50.7*	-0.1	0.4	-2.8	7.1
Cc1ccc(-c2nc(-c3nonc3N)no2)cc1	-30.4	8.5	0.1	1.6	·	·
CC(C)C[C@@H]1NC(=O)[C@H]2CN(C(=O)NCc3ccccc3)CCN2C1=O	10.9	78.3*	-0.3	-0.4	72.3*	-5.4	AS interf DR=>6.48
COc1cccc(CN2CCN(Cc3ccc(F)cc3)C(CCO)C2)c1OC (stereo unspecified)	9.6	10.7	0.1	-0.1	·	·
CCN(CC)S(=O)(=O)c1ccc(OC)c(NC(=O)c2ccc(C(C)(C)C)cc2)c1	2.9	4.2	-0.1	-1.0	·	·
CC(C)[C@H]1NC(=O)[C@H]2CN(C(=O)OCc3ccccc3)CCN2C1=O	-9.6	-3.0	-0.2	-1.8	·	·
CN(c1ccc(C(F)(F)F)cn1)C1CCCCC1	-5.1	60.3*	0.1	0.9	-0.3	10.0
CN1CCN(CCOc2ccccc2-c2ccccc2)CC1	-1.3	55.3*	0.1	-1.0	4.5	4.7
